SMILES strings stand for the structures. Unmarked numbers belong to inactive results. Activity calls are given as the source filed them. No stated cut-off is given here; in the data, active means fold change permeability below about 0.7 or above about 1.3; inactive means in between.

The experiment can be described thus: modulators of brain endothelial barrier permeability, primary screen, cell-based, FITC-avidin fluorescence, HTS (AID 1963498). Further: test concentration not given here. The conditions noted are these: actives lie on both sides.
For `NC(=O)C(c1ccccc1)(c1ccccc1)[C@@H]1CCN(CCc2ccc3c(c2)CCO3)C1`, the fold change permeability was 0.8.
As to `CCc1ccc(OCC(=O)Nc2ccc(F)c([N+](=O)[O-])c2)cc1`, the fold change permeability is 1.1.
On to `CC(=O)/C=C1\C(=O)N(C)c2ccccc21`, for which the fold change permeability was 1.2.
Turning to `O=C(Nc1cc(C(F)(F)F)cc(C(F)(F)F)c1)Nc1c(Br)cc(Br)cc1-c1nn[nH]n1`, the fold change permeability is 0.9.
In the case of `CC(C)[C@H]1C(=O)N[C@@H](CCCN=C(N)N)C(=O)NCC(=O)N[C@@H](CC(=O)O)C(=O)N[C@H](Cc2ccccc2)C(=O)N1C` it was 1.2; in that of `CNC(=O)Oc1ccc2c(c1)[C@]1(C)CCN(C)[C@@H]1N2C`, 0.8.
The value for `O=[N+]([O-])c1ccc(CNc2nc(NCc3cccc(C(F)(F)F)c3)nc3nc[nH]c23)cc1` was 1.3 (active); that for `CN(C)C(=O)Nc1cccc(-c2ccc(N(C)C)cc2)c1` was 1.1; that for `Oc1ccc2c(c1)CC[C@H](c1ccccc1)[C@@H]2c1ccc(OCCN2CCCC2)cc1` was 1.3 (active).
Consider `c1ccc(-c2cnn3cc(-c4ccc(OCCN5CCOCC5)cc4)cnc23)cc1`, for which the fold change permeability was 1.2.
Turning to `O=P(O)(O)C(Cl)(Cl)P(=O)(O)O`, the fold change permeability is 1.1.
Consider `O=C1c2ccccc2C(=O)c2c(NCCc3ccc(O)cc3)ccc(NCCc3ccc(O)cc3)c21`, for which the fold change permeability was 1.1.
Regarding `CN(C)CCC=C1c2ccccc2C=Cc2ccccc21`, the fold change permeability is 1.1.
The value for `Cc1cc(N)c2ccccc2[n+]1CCCCCCCCCC[n+]1c(C)cc(N)c2ccccc21` was 1.6 (active); that for `Cn1cnc2c1c(=O)[nH]c(=O)n2C` was 1.3 (active); that for `CN1C(=O)CC[C@H]1c1cccnc1` was 0.9.
The value for `N[C@H](C(=O)O)[C@H](O)c1ccc(O)c(O)c1` was 0.9; that for `CCCc1c(-c2ccc(O)cc2)nn(-c2ccc(O)cc2)c1-c1ccc(O)cc1` was 1.4 (active).
In the case of `O=C(O)C1=CC(=C(c2ccc(O)c(C(=O)O)c2)c2ccc(O)c(C(=O)O)c2)C=CC1=O` it was 0.9; in that of `CC(=O)C1=C(C)N(c2cccc(C(F)(F)F)c2)C(=O)N[C@@H]1c1ccc(C#N)nc1`, 1.1; in that of `Oc1ccc2c(c1)OC[C@]1(O)Cc3cc(O)c(O)cc3[C@H]21`, 1.7 (active).
Turning to `CCC1(C)CC(=O)NC1=O` (centres undefined), the fold change permeability is 0.7 (active).
In the case of `Cc1cc(NC2CCCCC2)nc(-n2nc(C)cc2C)n1` it was 1.3 (active).
Regarding `COc1cc(-c2cc(-c3ccc(N4CCNCC4)cc3)cnc2C)cc(OC)c1OC`, the fold change permeability was 1.2.
The value for `Cc1ccc2c(c1CCC(=O)O)CC[C@@H](NS(=O)(=O)c1ccc(Cl)cc1)C2` was 0.8; that for `O=C(O)CCc1ccc(NCc2cccc(Oc3ccccc3)c2)cc1` was 0.7 (active); that for `N[C@@H](CCC(=O)N[C@@H](CSN=O)C(=O)NCC(=O)O)C(=O)O` was 0.8.
In the case of `Nc1ncnc2c1c(-c1cccc(OCc3ccccc3)c1)cn2C1CC(CN2CCC2)C1` (centres undefined) it was 1.1; in that of `CN(C)CC[C@@H](c1ccc(Cl)cc1)c1ccccn1`, 1.1.
In the case of `CCN(CC)CCOC(=O)c1ccc(N)cc1` it was 0.8; in that of `O=C(O)C1=CCCN(CCON=C(c2ccccc2)c2ccccc2)C1`, 1.1; in that of `Nn1nnc2ccccc21`, 0.9.
Take `COc1ccc(Br)cc1S(=O)(=O)NC(=O)/C=C/c1ccccc1Cc1ccc2ccccc2c1`: the fold change permeability was 1.1.
For `NCCSSCCN`, the fold change permeability is 0.9.
The value for `COc1cccc2c(NCc3ccccc3)nc(-n3c(N)nc4ccccc43)nc12` was 0.9.
In the case of `c1ccc(Cn2c(NCc3ccco3)nc3ccccc32)cc1` it was 1.6 (active); in that of `CN1CCC(=C2c3ccccc3C=Cc3ccccc32)CC1`, 1.1.
In the case of `CN1CCC(=C2c3ccccc3CCn3c(C=O)cnc32)CC1`, the fold change permeability was 1.
For the compound `COc1cc(O)c(C)c(O)c1C(=O)CCc1ccccc1`, the fold change permeability is 1.8 (active).

Values taken from PubChem BioAssay.
